Records with an inconclusive call do not appear. Unmarked numbers belong to inactive results. Active and inactive are the calls of the source. Calls follow the shape of the dose curve; as a rule, active = well fitted inhibition curve with a large enough effect; inconclusive = small, poorly fitted or top-dose-only effect; inactive = no such curve, though single readings can be large or run the other way.
test: qHTS assay for measurement of the activity of small molecule inhibitors on Zika virus induced Caspase-3 activity in human iPSC derived neural progenitor cells (hNPCs) (AID 1224857); details: hNPCs ZIKV-induced caspase-3/7, Caspase-Glo luminescence, 6 h; series mostly up to 45.7 µM; activity change, negative = inhibition: at the top concentration; also: % of control where 0% means no effect; nearly all actives have a fitted effect of over 65% in size
Excerpt: National Center for Advancing Translational Sciences [NCATS]
Johns Hopkins University School of Medicine
Increase in the Caspase-3 activity indicates an activation of apoptosis cell death pathway caused by Zika virus infection in certain types of neuronal cells including human neural progenitor cells (hNPCs), astrocytes, and astrocytoma cell line (SNB-19). This cell-based caspase-3 activity assay measures the increased caspase-3 activity in the human iPSC derived neural progenitor cells (hNPCs) after a 6-hour Zika virus infection with a luminescence readout. A decrease in the luminescence signal in this assay by small molecule treatment indicates an inhibitory effect of that small molecule on the Zika virus induced caspase-3 activity that may correlate with its effect on reduction of Zika virus caused cell death.
The medium for hNPCs consists of DMEM/F12, N2 supplement (ThermoFisher, Cat.# 17502048), NEAA (ThermoFisher, Cat. # 11140050), 2 ug/ml heparin, 2 uM cyclopamine, and B27 (ThermoFisher, Cat. # 17504044). A Caspase-Glo 3/7 assay kit (catalog number G8092; Promega, Madison, WI) was used to detect caspase-3 activity induced by Zika virus infection in human cells. The reagent mixture was reconstituted as described in the protocol from the manufacturer. Polystyrene tissue culture treated and PDL coated white plates were obtained from Greiner Bio-One (Monroe, NC). Cells were seeded in 384- or 1536-well assay plates and cultured at 37 C with 5% CO2 for 16 to 20 hours. The typical cell seeding density in the 1536-well plate assay is 350 cells/well in 3 ul medium for hNPCs in tissue culture treated plates. Compounds were added to cells and incubated for one hour before addition of ZIKV solution to cells (2 FFU/cell). After incubation at 37 C with 5% CO2 for 6 hours, the reagent mixture of Caspase-Glo 3/7 assay kit was added to each well, followed by incubation at room temperature for 30 minutes. The luminescence intensity of the assay plates was measured using a ViewLux plate reader (PerkinElmer). Data were normalized by using the cell-containing wells without ZIKV as a negative control (0% induction of caspase 3/7 activity) and wells containing ZIKV infected cells (Caspase-3 activity induced) as a positive control (100% induction of caspase 3 activity). The percentage inhibitions of the increased Caspase-3 activity by small molecule inhibitors were then calculated.

Going from c1ccc(N2CCNCC2)cc1 to Nc1ccccc1, the “activity change, negative = inhibition” value rises from -0.975% to 6.59%.

First: CC1(C)C(C=C(Cl)Cl)C1C(=O)OC(C#N)c1cccc(Oc2ccccc2)c1 (stereo not given)
Second: COc1cccc(C(=O)CCN[C@@H](C)[C@H](O)c2ccccc2)c1
The “activity change, negative = inhibition” value of the first is higher: -4.46% for the first, -14.8% for the second.

Compared with C[C@]12CC[C@H]3[C@@H](CCC4=CC(=O)CC[C@@H]43)[C@@H]1CC[C@@H]2OC(=O)CCC1CCCCC1, C[C@]12CC[C@@H]3c4ccc(OC(=O)N(CCCl)CCCl)cc4CC[C@H]3[C@@H]1CC[C@@H]2OP(=O)(O)O is lower in “activity change, negative = inhibition” value: 120% for the first, 1.28% for the second.

Compared with C[C@]12CCC(=O)C=C1CC[C@@H]1[C@@H]2CC[C@@]2(C)[C@H]1CC[C@]2(C)O, C[C@]12CC[C@@H]3c4ccc(OC(=O)N(CCCl)CCCl)cc4CC[C@H]3[C@@H]1CC[C@@H]2O is lower in “activity change, negative = inhibition” value: 32.3% for the first, -13.9% for the second.

Going from CCC(C)C(C)(COC(N)=O)COC(N)=O (stereo not given) to CC(C)C[C@H](CN)CC(=O)O, the “activity change, negative = inhibition” value rises from 4.45% to 19.2%.

Compared with CCC(CC)(CNC(=O)CCCO)c1cccc(OC)c1, CCN[C@@H](C)Cc1cccc(C(F)(F)F)c1 is higher in “activity change, negative = inhibition” value: 0.904% for the first, 2.83% for the second.

First: CN1C(=O)NC(=O)C(C)(C2=CCCCC2)C1=O (stereo not given)
Second: CCC1(CC)C(=O)C=CNC1=O
The “activity change, negative = inhibition” value of the first is lower: -10.1% for the first, -9.38% for the second.

Compared with ClCCN1CCCC1, C#CC(O)(C=CCl)CC (stereo not given) is lower in “activity change, negative = inhibition” value: 15.7% for the first, 0.737% for the second.

Compared with CC(Cc1ccccc1)N(C)Cc1ccco1 (stereo not given), NC1=NC(=O)C(c2ccccc2)O1 (stereo not given) is higher in “activity change, negative = inhibition” value: 9.08% for the first, 11% for the second.

First: CN1CCC(O)(c2ccc(F)cc2)C(C(=O)c2ccc(F)cc2)C1 (stereo not given)
Second: O=C(O)c1ccc(=O)[nH]c1
The “activity change, negative = inhibition” value of the first is higher: 14.9% for the first, -4.1% for the second.

Compared with CCCCC/C=C\C/C=C\C/C=C\C/C=C\CCCC(=O)NCC(=O)O, CNCC(=O)c1ccc(O)c(O)c1 is lower in “activity change, negative = inhibition” value: -1.3% for the first, -2.81% for the second.

Compared with COP(=S)(OC)Oc1ccc(SC)c(C)c1, COP(=S)(OC)Oc1cc(Cl)c(Cl)cc1Cl is lower in “activity change, negative = inhibition” value: 12.3% for the first, -16.7% for the second.

First: CCC1(c2ccccc2)C(=O)N(COC)C(=O)N(COC)C1=O
Second: O=C1OC(c2ccc(O)c(S(=O)(=O)O)c2)(c2ccc(O)c(S(=O)(=O)O)c2)c2c(Br)c(Br)c(Br)c(Br)c21
The “activity change, negative = inhibition” value of the first is higher: 8.18% for the first, -14.9% for the second.

With O=C(N/N=C/c1ccc([N+](=O)[O-])o1)c1cc([N+](=O)[O-])cc([N+](=O)[O-])c1O the “activity change, negative = inhibition” value was -8.4%.

With CC(C)N(CCC(C(N)=O)(c1ccccc1)c1ccccn1)C(C)C (stereo not given) the outcome was “inactive”.
With CC(NC(C)(C)C)C(=O)c1cccc(Cl)c1 (stereo not given) the outcome was “inactive”.
For CCCCCN(C)CCC(O)(P(=O)(O)O)P(=O)(O)O, the outcome was “inactive”.
In the case of CC(C)(C)NCC(O)c1ccccc1Cl (stereo not given), the outcome is reported as “inactive”.
In the case of COc1cc(OC)c(OC)cc1C=O, the outcome is reported as “inactive”.

Compared with CC(Cc1ccccc1)NCCn1cnc2c1c(=O)n(C)c(=O)n2C (stereo not given), CCN[C@@H](C)Cc1ccccc1 is lower in “activity change, negative = inhibition” value: -1.11% [at 92.8 µM] for the first, -1.43% [at 92.8 µM] for the second.

First: COc1cc(CC(C)N)cc(OC)c1OC (stereo not given)
Second: CCN[C@H](C)Cc1cccc(C(F)(F)F)c1
The “activity change, negative = inhibition” value of the first is higher: 2.41% [at 92.8 µM] for the first, -1.94% [at 92.8 µM] for the second.

Compared with C[C@H](N)C(=O)c1ccccc1, CN1CC[C@]23c4c5ccc(O)c4O[C@H]2[C@@H](O)C=C[C@H]3[C@H]1C5 is higher in “activity change, negative = inhibition” value: -0.404% [at 92.8 µM] for the first, 0.482% [at 92.8 µM] for the second.

With C[C@H]1[C@@H]2Cc3ccc(O)cc3[C@@]1(C)CCN2C the “activity change, negative = inhibition” value was 26.6% [at 231 µM].

For c1ccc(CN2CCNCC2)cc1, the “activity change, negative = inhibition” value was 9.59% [at 178 µM].
